Data as given in PubChem BioAssay (EPA / NIEHS).
Records with an inconclusive call do not appear. Active and inactive are the calls of the source. Rule for the calls: active = hit-call score of the fitted dose curve at least 0.9, where 1 is the maximum; inconclusive = response in the unintended direction; inactive = score below 0.9.

Columns and labels:
[1] = TOX21_p53_BLA_p3_viability: Viability Assessment in the Tox21 HCT-116 p53 Agonism Beta-lactamase Assay, Phase 3 (AID 2283593);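 note: cells exposed to compound for 16 h before reading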
In short: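 Cellular ATP was quantified by CellTiter-Glo luminescence, read after 30 min at room temperature. Beforehand, HCT116 cells (4000/well) received compound 5 h post-seeding, 217-fold diluted from DMSO, then incubated 16 h at 37C.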

[2] = target: Cellular tumor antigen p53 (Homo sapiens) (UniProt P04637); test: TOX21_p53_BLA_p5_ratio: Tox21 HCT-116 p53 Agonism Beta-lactamase Assay, Ratio, Phase 5 (AID 2283599)
In short: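 Beta-lactamase reporter ratio (blue 460 nm over green 530 nm, 405 nm excitation) after 2 h CCF4-AM loading, in HCT-116 cells exposed 16 h at 37 C to compounds pinned at 217-fold dilution. Increases relative to DMSO baseline scored.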

[3] = TOX21_p53_BLA_p5_viability: Viability Assessment in the Tox21 HCT-116 p53 Agonism Beta-lactamase Assay, Phase 5 (AID 2283600)
In short: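 Counter-readout for cytotoxicity: ATP-dependent luminescence from CellTiter-Glo, read in the beta-lactamase wells after 30 min at RT, following a 16 h compound exposure at 37C.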

[4] = TOX21_p53_BLA_p4_viability: Viability Assessment in the Tox21 HCT-116 p53 Agonism Beta-lactamase Assay, Phase 4 (AID 2283597);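 note: hits lower the luminescence signal meaning cytotoxicity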
In short: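 Compound exposure of HCT116 cells lasts 16 h at 37C, 5% CO2, with DMSO stocks diluted 217-fold. Cellular ATP is then quantified by CellTiter-Glo luminescence after 30 min at room temperature.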

[5] = target: Cellular tumor antigen p53 (Homo sapiens) (UniProt P04637); test: TOX21_p53_BLA_p4_ratio: Tox21 HCT-116 p53 Agonism Beta-lactamase Assay, Ratio, Phase 4 (AID 2283601)
In short: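 Signal is the blue/green (460nm/530nm) ratio of cleaved versus uncleaved CCF4-AM substrate, read after 2 h substrate loading. Cells were HCT116 carrying the p53-responsive beta-lactamase reporter, dosed 16 h at 37C, 5% CO2; CellTiter-Glo measured in parallel.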

[6] = target: Cellular tumor antigen p53 (Homo sapiens) (UniProt P04637); test: TOX21_p53_BLA_p3_ratio: Tox21 HCT-116 p53 Agonism Beta-lactamase Assay, Ratio, Phase 3 (AID 2283596)
In short: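 HCT116 p53-bla cells (4000/well) given compound in DMSO (217-fold dilution) after 5 h, incubated 16 h at 37C. CCF4-AM substrate 2 h at room temperature; 460/530 nm emission ratio, gain fitted against DMSO.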

Measured: outcome

Cellular tumor antigen p53 (Homo sapiens), sequence (P04637 whole entry, looked up): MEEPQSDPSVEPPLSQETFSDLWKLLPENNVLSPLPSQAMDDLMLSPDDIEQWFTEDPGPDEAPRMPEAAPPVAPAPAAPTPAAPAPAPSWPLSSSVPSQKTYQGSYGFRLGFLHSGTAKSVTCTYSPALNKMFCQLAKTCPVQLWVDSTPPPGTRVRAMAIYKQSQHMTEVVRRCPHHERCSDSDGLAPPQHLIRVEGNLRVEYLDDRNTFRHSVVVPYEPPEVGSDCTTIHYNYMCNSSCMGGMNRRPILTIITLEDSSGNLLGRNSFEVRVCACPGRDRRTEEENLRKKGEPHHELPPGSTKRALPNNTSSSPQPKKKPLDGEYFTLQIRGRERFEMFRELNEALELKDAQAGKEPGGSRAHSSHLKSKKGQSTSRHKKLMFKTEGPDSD

CCCCCCCCCCCCCC=O
inactive: [1] | [2] | [3]

O=C(O)/C=C/c1cnc[nH]1
inactive: [1] | [4] | [5]

N[C@@H](CSCCCO)C(=O)O
inactive: [1] | [4] | [5]

CCCCC/C=C\C/C=C\CCCCCCCC(=O)NC(C)c1ccccc1 (stereo not drawn)
inactive: [1] | [2] | [5]

Nc1ncnc2c1ncn2CCOCP(=O)(O)O
inactive: [1] | [3] | [5]

CC(CCc1ccc(O)cc1)NCC(O)c1ccc(O)cc1 (stereo not drawn)
inactive: [6]

CCOC(=O)C(C)(C)C
inactive: [1] | [2] | [3] | [5]

CN(C)CCC(O)(c1ccccc1)c1ccccc1Cl (stereo not drawn)
inactive: [1] | [2] | [3]

Cc1cccc(C)c1N(CCCc1cccnc1)C(=O)C(C)N (stereo not drawn)
inactive: [1] | [2] | [5]

O=C1c2ccccc2C(=O)N1CO
inactive: [1] | [2] | [3] | [5]

BrC(Br)C(Br)Br
inactive: [1] | [2] | [3]
